The panel holds about 79,000 compounds, 15% with a hit somewhere; the sample as a whole holds those more often. The source made the active and inactive calls. Rule as the data show it: active = growth inhibition above about 70%; inactive = the rest.
Legend:
[1] = NCI Yeast Anticancer Drug Screen. Data for the mec2-1 strain (AID 157); conditions: S. cerevisiae mec2-1 strain, hits give high values
Procedure, shortened: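 mec2-1 yeast strain, carrying an alteration in DNA damage repair or cell cycle control, was exposed to compounds; growth inhibition was measured relative to vehicle-treated controls.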

[2] = NCI Yeast Anticancer Drug Screen. Data for the rad14 strain (AID 159);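 also: 0% = growth of vehicle-treated control cultures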; conditions: S. cerevisiae rad14 strain growth inhibition, hits give high values
Procedure, shortened: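 Test compounds were applied to a repair-deficient yeast strain. Its growth was then compared with that of cultures given vehicle alone, and inhibition was expressed relative to those controls.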

[3] = NCI Yeast Anticancer Drug Screen. Data for the sgs1 mgt1 strain (AID 161);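 also: 0% = growth of cultures given vehicle only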; conditions: S. cerevisiae sgs1 mgt1 strain, hits give high values
Procedure, shortened: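 Yeast cells carrying a defined DNA-repair defect were exposed to test compounds. Growth inhibition was measured relative to vehicle-treated controls.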

[4] = NCI Yeast Anticancer Drug Screen. Data for the CLN2oe strain (AID 163);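 also: 0% = growth of vehicle-only control cultures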; conditions: S. cerevisiae CLN2oe strain, hits give high values
Procedure, shortened: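 Yeast cells carrying a defined cell-cycle control alteration were exposed to test compounds. Growth inhibition was scored against vehicle-treated control cultures.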

[5] = NCI Yeast Anticancer Drug Screen. Data for the cln2 rad14 strain (AID 165);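 also: 0% = growth equal to vehicle treated cultures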; conditions: S. cerevisiae cln2 rad14 strain, hits give high values
Procedure, shortened: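 Yeast carrying cln2 and rad14 alterations (cell cycle control and DNA damage repair) were exposed to compounds. Growth inhibition was measured against vehicle-treated controls.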

[6] = NCI Yeast Anticancer Drug Screen. Data for the bub3 strain (AID 167); conditions: S. cerevisiae bub3 mutant strain, hits give high values
Procedure, shortened: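 Yeast carrying a defined mutation is treated with each compound, and growth is compared with that of vehicle-exposed cells to give inhibition.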

[7] = NCI Yeast Anticancer Drug Screen. Data for the mlh1 strain (AID 171);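 also: 0% = growth of vehicle-treated control cultures of the same strain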; conditions: S. cerevisiae mlh1 strain growth inhibition, hits give high values
Procedure, shortened: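 Yeast carrying a defined genetic alteration in DNA damage repair or cell cycle control were exposed to test compounds. Growth inhibition was measured relative to vehicle-treated controls.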

[8] = NCI Yeast Anticancer Drug Screen. Data for the sgs1 strain (AID 173);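 also: 0% = growth of vehicle-only control cultures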; conditions: S. cerevisiae sgs1 mutant, hits give high values
Procedure, shortened: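 Yeast mutant strains carrying defined defects in DNA damage repair or cell cycle control were exposed to test compounds. Growth inhibition was scored against vehicle-treated controls.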

[9] = NCI Yeast Anticancer Drug Screen. Data for the mlh1 rad18 strain (AID 175); conditions: S. cerevisiae mlh1 rad18 strain growth inhibition, hits give high values
Procedure, shortened: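 Growth inhibition of the yeast strain was measured after compound exposure and expressed relative to vehicle-treated controls. The strain carries defined defects in DNA damage repair.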

[10] = NCI Yeast Anticancer Drug Screen. Data for the rad18 strain (AID 177); conditions: S. cerevisiae rad18 mutant growth inhibition, hits give high values
Procedure, shortened: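 Yeast carrying a defined DNA damage repair alteration were exposed to compounds. Growth inhibition was expressed relative to vehicle-treated controls.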

[11] = NCI Yeast Anticancer Drug Screen. Data for the rad52 strain (AID 147);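 also: 0% = growth of vehicle-treated control cultures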; conditions: S. cerevisiae rad52 mutant growth inhibition, hits give high values
Procedure, shortened: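 Yeast strain carrying a DNA damage repair alteration was exposed to test compounds. Growth inhibition was measured relative to vehicle-treated controls.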

[12] = NCI Yeast Anticancer Drug Screen. Data for the wt1 strain (AID 149);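 also: 0% = growth of vehicle-treated wt1 cultures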; conditions: S. cerevisiae wt1 strain (SPY 50644) growth inhibition, hits give high values
Procedure, shortened: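 wt1 yeast, compound-treated; % growth inhibition vs vehicle control.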

[13] = NCI Yeast Anticancer Drug Screen. Data for the rad50EPP+ strain (AID 151);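 also: 0% = growth of vehicle-treated control cultures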; conditions: S. cerevisiae rad50 mutant strain, hits give high values
Procedure, shortened: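 Yeast strain carrying rad50 alteration (rad50EPP+) exposed to compounds; growth inhibition measured relative to vehicle-treated controls.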

[14] = NCI Yeast Anticancer Drug Screen. Data for the mgt1 strain (AID 153); conditions: S. cerevisiae mgt1 mutant growth inhibition, hits give high values
Procedure, shortened: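 Yeast mgt1 strain (DNA repair/cell-cycle alteration panel) exposed to compounds; growth inhibition measured relative to vehicle-treated controls.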

[15] = NCI Yeast Anticancer Drug Screen. Data for the rad50 strain (AID 155);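 also: 0% = growth of vehicle-only cultures of the same strain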; conditions: S. cerevisiae rad50 strain growth inhibition, hits give high values
Procedure, shortened: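 Genetically altered yeast (DNA repair pathway); compound treatment; growth inhibition vs vehicle ctrl.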

[16] = NCI Yeast Anticancer Drug Screen. Data for the wt2 strain (AID 169);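 also: 0% = growth of vehicle-treated yeast cultures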; conditions: S. cerevisiae wt2 strain growth inhibition, hits give high values
Procedure, shortened: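 Yeast cells were exposed to test compounds, and growth inhibition was measured relative to vehicle-treated controls.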

[17] = at 5.0 µM (retest, dose inferred, filed as 0.5)
[18] = at 50.0 µM (retest, dose inferred, filed as 5.0)

Measured: growth inhibition

O=C(Nc1cc(Cl)ccc1Cl)C(Cl)(Cl)Cl
inactive: [1]; [17] -4% | [1]; at 11.0 µM 11% | [1]; at 33.0 µM 19% | [1]; [18] 58% | [1]; at 50.0 µM 61.3% | [1]; at 100.0 µM 25% | [2]; at 1.2 µM 3% | [2]; at 3.7 µM 6% | [2]; at 11.0 µM 13% | [2]; at 33.0 µM 21% | [2]; at 100.0 µM 30% | [3]; [17] 1% | [3]; [18] 32% | [3]; at 50.0 µM 24.1% | [4]; at 1.2 µM 4% | [4]; at 3.7 µM 5% | [4]; at 11.0 µM 10% | [4]; at 33.0 µM 7% | [4]; at 100.0 µM 9% | [5]; [17] 32% | [5]; [18] -6% | [5]; at 50.0 µM -52.4% | [6]; at 1.2 µM -1% | [6]; at 3.7 µM 3% | [6]; [17] -11% | [6]; at 11.0 µM 8% | [6]; at 33.0 µM 10% | [6]; [18] 31% | [6]; at 50.0 µM 28.1% | [6]; at 100.0 µM 12% | [7]; at 1.2 µM 1% | [7]; at 3.7 µM 4% | [7]; at 11.0 µM 5% | [7]; at 33.0 µM 12% | [7]; at 100.0 µM 20% | [8]; at 1.2 µM 1% | [8]; at 3.7 µM 3% | [8]; at 11.0 µM 7% | [8]; at 33.0 µM 10% | [8]; at 100.0 µM 19% | [9]; [17] -1% | [9]; at 50.0 µM 63.6% | [10]; at 1.2 µM 2% | [10]; at 3.7 µM 4% | [10]; at 11.0 µM 16% | [10]; at 33.0 µM 23% | [10]; at 100.0 µM 31%
active: [9]; [18] 70%

c1ccc2cc3n[se]nc3cc2c1
active: [11]; at 100.0 µM 96% | [12]; at 100.0 µM 72% | [13]; at 100.0 µM 86% | [14]; at 100.0 µM 94% | [15]; at 33.0 µM 79% | [15]; at 50.0 µM 97.5% | [15]; at 100.0 µM 96% | [1]; at 100.0 µM 93% | [2]; at 100.0 µM 98% | [4]; at 100.0 µM 78% | [6]; at 100.0 µM 96% | [16]; at 100.0 µM 95% | [7]; at 100.0 µM 97% | [9]; at 50.0 µM 76.2% | [10]; at 100.0 µM 96%
inactive: [11]; at 1.2 µM 2% | [11]; at 3.7 µM 5% | [11]; at 11.0 µM 17% | [11]; at 33.0 µM 47% | [12]; at 1.2 µM 5% | [12]; at 3.7 µM 2% | [12]; at 11.0 µM 6% | [12]; at 33.0 µM 13% | [13]; at 1.2 µM 2% | [13]; at 3.7 µM 13% | [13]; at 11.0 µM 33% | [13]; at 33.0 µM 64% | [14]; at 1.2 µM 6% | [14]; at 3.7 µM 7% | [14]; at 11.0 µM 5% | [14]; at 33.0 µM 27% | [15]; at 1.2 µM 3% | [15]; at 3.7 µM 5% | [15]; [17] -14% | [15]; at 11.0 µM 19% | [15]; [18] 55% | [1]; at 1.2 µM 1% | [1]; at 3.7 µM 2% | [1]; [17] -14% | [1]; at 11.0 µM 8% | [1]; at 33.0 µM 16% | [1]; [18] 3% | [1]; at 50.0 µM 39.4% | [2]; at 1.2 µM 3% | [2]; at 3.7 µM 4% | [2]; at 11.0 µM 5% | [2]; at 33.0 µM 18% | [3]; [17] -15% | [3]; [18] 44% | [3]; at 50.0 µM 45.2% | [4]; at 1.2 µM -5% | [4]; at 3.7 µM 0% | [4]; at 11.0 µM 15% | [4]; at 33.0 µM 14% | [5]; [17] -21% | [5]; [18] 2% | [5]; at 50.0 µM -2.35% | [6]; at 1.2 µM -1% | [6]; at 3.7 µM 1% | [6]; [17] 13% | [6]; at 11.0 µM 4% | [6]; at 33.0 µM 28% | [6]; [18] 25% | [6]; at 50.0 µM 56.8% | [16]; at 1.2 µM 0% | [16]; at 3.7 µM 1% | [16]; at 11.0 µM 8% | [16]; at 33.0 µM 26% | [7]; at 1.2 µM 2% | [7]; at 3.7 µM 4% | [7]; at 11.0 µM 11% | [7]; at 33.0 µM 34% | [9]; [17] -11% | [9]; [18] 24% | [10]; at 1.2 µM 4% | [10]; at 3.7 µM 13% | [10]; at 11.0 µM 4% | [10]; at 33.0 µM 68%

CC[C@@]1(O)C[C@H](OC2CC(N(C)C)C(O)C(C)O2)c2c(O)c3c(c(O)c2[C@H]1OC1CC(N(C)C)C(O)C(C)O1)C(=O)c1cccc(O)c1C3=O (some centres undefined)
active: [11]; at 100.0 µM 92% | [14]; at 100.0 µM 87% | [15]; at 50.0 µM 83.1% | [15]; at 100.0 µM 90% | [1]; at 50.0 µM 85% | [2]; at 100.0 µM 83% | [3]; [18] 89% | [3]; at 50.0 µM 88.2% | [4]; at 100.0 µM 75% | [5]; [18] 71% | [5]; at 50.0 µM 75.8% | [6]; [18] 77% | [6]; at 50.0 µM 83.4% | [6]; at 100.0 µM 84% | [16]; at 100.0 µM 94% | [7]; at 100.0 µM 88% | [8]; at 100.0 µM 89% | [9]; at 50.0 µM 85% | [10]; at 100.0 µM 88%
inactive: [11]; at 1.2 µM 36% | [11]; at 3.7 µM 38% | [11]; at 11.0 µM 35% | [11]; at 33.0 µM 46% | [12]; at 1.2 µM -8% | [12]; at 3.7 µM 4% | [12]; at 11.0 µM 7% | [12]; at 33.0 µM 12% | [12]; at 100.0 µM 42% | [13]; at 1.2 µM 20% | [13]; at 3.7 µM 26% | [13]; at 11.0 µM 25% | [13]; at 33.0 µM 21% | [13]; at 100.0 µM 34% | [14]; at 1.2 µM 16% | [14]; at 3.7 µM 20% | [14]; at 11.0 µM 13% | [14]; at 33.0 µM 18% | [15]; at 1.2 µM 15% | [15]; at 3.7 µM 14% | [15]; [17] 16% | [15]; at 11.0 µM 11% | [15]; at 33.0 µM 27% | [15]; [18] 65% | [1]; at 1.2 µM 10% | [1]; at 3.7 µM -1% | [1]; [17] 10% | [1]; at 11.0 µM 3% | [1]; at 33.0 µM -4% | [1]; [18] 23% | [1]; at 100.0 µM 62% | [2]; at 1.2 µM 15% | [2]; at 3.7 µM 15% | [2]; at 11.0 µM 17% | [2]; at 33.0 µM 16% | [3]; [17] 5% | [4]; at 1.2 µM 3% | [4]; at 3.7 µM 6% | [4]; at 11.0 µM 1% | [4]; at 33.0 µM 10% | [5]; [17] 8% | [6]; at 1.2 µM 8% | [6]; at 3.7 µM 12% | [6]; [17] -9% | [6]; at 11.0 µM 6% | [6]; at 33.0 µM 10% | [16]; at 1.2 µM -21% | [16]; at 3.7 µM -24% | [16]; at 11.0 µM -44% | [16]; at 33.0 µM -4% | [7]; at 1.2 µM 20% | [7]; at 3.7 µM 20% | [7]; at 11.0 µM 16% | [7]; at 33.0 µM 10% | [8]; at 1.2 µM 14% | [8]; at 3.7 µM 9% | [8]; at 11.0 µM 11% | [8]; at 33.0 µM 18% | [9]; [17] 13% | [9]; [18] 63% | [10]; at 1.2 µM 6% | [10]; at 3.7 µM 12% | [10]; at 11.0 µM 5% | [10]; at 33.0 µM 30%

Reference: PubChem BioAssay (NCI)
